From PubChem BioAssay
Sampled rows, rich in hits. Any-hit rate of the full collection: about 2.2%.
KLF5 inh: KLF5 expression inhibitors, primary screen, DLD-1 cells, luminescence | DLD-1 KLF5 promoter-luciferase reporter | hit rate 0.23% among 290,000 | inhibition, % at 5 µM | AID 1700, 2009;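 active = inhibition above a per-plate limit of that plate's mean compound inhibition plus 3 SD, cut at about 60% in these data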;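 also: 0% = DMSO wells and 100% = LY294002 at 200 µM; higher means less KLF5 promoter-driven luciferase light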
BaF3 tox: parental Ba/F3 cell viability inhibition, counter-screen for JAK2V617F inhibitor project, murine pro-B, CellTiter-Glo luminescence; hit rate 1.1% among 220,000; CellTiter-Glo ATP luminescence; AID 1486, 2009; inhibition, % at 5.6 µM;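 active = inhibition above a per-campaign cutoff, the mean inhibition of all tested compounds plus 3 SD, cut at about 27% in these data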;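 also: 0% = DMSO wells and 100% = JAK Inhibitor I control wells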
Ba/F3 V617F tox: reduced viability of JAK2V617F-dependent Ba/F3 cells, primary screen, JAK2V617F inhibitor project, cell-based, Ba/F3 EpoR-JAK2V617F, luminescence; ATP luminescence; inhibition, % at 5.6 µM; hit rate 1.1% among 220,000; AID 1446, 2008;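 active = inhibition above the campaign mean plus 3 SD over all tested compounds, cut at about 24% in these data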;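 also: cytokine-independent growth of Ba/F3 cells driven by EpoR plus mutant JAK2; 0% = DMSO-treated cells and 100% = JAK inhibitor I control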
APP transl inh: inhibitors of APP translation via 5'UTR reporter, primary screen, APP 5'UTR luciferase, SH-SY5Y cells; inhibition, % at 2 µM; SH-SY5Y APP 5'UTR-luciferase reporter, luminescence; hit rate 0.82% among 190,000; AID 1285, 2008;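 active = inhibition above a set limit, derived from the sample mean plus 3 SD, cut at about 45% in these data; inconclusive = one replicate passes the limit while the other fails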
aSyn UTR inh: MLPCN primary screen, SNCA 5' untranslated region; AID 1813, 2009; inhibition, % (tested at 7.5 µM); alpha-synuclein 5'UTR reporter, inhibitor activity; hit rate 0.82% among 300,000; in the data active = inhibition above about 60%; inconclusive = no clear call, values can overlap the other calls;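 also: H4 neuroglioblastoma cells stably carrying SNCA 5'UTR luciferase fusion; 0% = DMSO wells and 100% = positive control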
IEC-6 tox: cytotoxicity in IEC-6 intestinal epithelial cells, primary screen, cytotoxicity control for KLF5 inhibitor project, cell-based, luminescence | inhibition, % at 5 µM | IEC-6 cytotoxicity, luminescence viability | hit rate 0.78% among 290,000 | AID 1825, 2009;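 also: 0% = plate median of test compound wells and 100% = cytotoxic reference compound wells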
IEC-6 cytotox cf: cytotoxic compounds in IEC-6 epithelial cells, confirmation, cytotoxicity control, cell-based, luminescence; hit rate 63% among 1,900; IEC-6 rat intestinal epithelial viability; AID 1907, 2009; shares compounds with IEC-6 tox; inhibition, % at 5 µM;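 also: 0% = vehicle and 100% = reference cytotoxic drug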
Starred values were filed as active, the others as inactive; ? = inconclusive; . = no result given. Rule as the data show it, unless noted: active = inhibition above about 22%; inactive = the rest.

SMILES	KLF5 inh	BaF3 tox	Ba/F3 V617F tox	APP transl inh	aSyn UTR inh	IEC-6 tox	IEC-6 cytotox cf
COc1ccccc1NC(=O)c1c(Nc2ccccc2C)sc(C(=O)Nc2cccc(Cl)c2)c1N	-31.9	-0.3	-4.6	-5.1	17.2	-1.3	.
CCc1cccc(NC(=S)Nc2cccc3ccccc23)c1	-48.0	.	.	.	-30.1	29.2*	14.2
O=C(N/N=C/c1c[nH]c2ccccc12)c1cc(-c2ccc(-c3ccccc3)cc2)n[nH]1	-67.1	3.2	-1.5	-70.5	-145.6	-5.7	.
COCCn1c(SC(C)C(=O)Nc2ncc(Cl)cc2Cl)nc2ccccc21 (stereo not given)	28.6	3.1	0.2	1.7	14.7	24.4*	27.5*
O=C(NNc1ccccc1F)c1ccccc1	-2.3	-6.6	10.5	.	2.6	25.5*	-8.5
CCOc1ccc(C(C)=O)cc1N1C(=O)C2C3C=CC(O3)C2C1=O (stereo not given)	-20.8	28.3*	10.9	17.9	0.3	21.9*	0.6
CC(OC(=O)CCc1ccccc1)C(=O)Nc1ncc(Cl)cc1Cl (stereo not given)	-5.3	.	.	.	-1.1	1.9	.
COc1ncnc(-c2ccccc2)c1-c1ccccc1	.	.	.	.	16.4	.	.
Nc1nonc1-n1nnc(C(=O)N/N=C/c2cc(Br)ccc2O)c1CNc1ccccc1	28.3	.	.	.	70.2*	39.2*	41.1*
O=[N+]([O-])c1ccc(/C=C/c2ccc3ccccc3n2)cc1	-95.1	8.9	0.9	-165.4	46.1	87.6*	66.8*
COc1ccc(C(C(=O)OC(C)CN(C)C)c2ccccc2)cc1 (stereo not given)	-23.5	5.2	-0.3	-6.4	1.6	-1.0	.
O=[N+]([O-])c1cc([N+](=O)[O-])c2cc3ccccc3nc2c1	3.0	.	.	.	-176.0	45.8*	11.6
CCc1nc2ccccc2c(C(=O)OCC(=O)C(C)(C)C)c1C	-15.3	6.2	3.4	-13.4	0.2	23.5*	-3.1
CCN1CCN(c2nc(Nc3ccc(C)c(C)c3)nc(N)c2[N+](=O)[O-])CC1	-1.1	-2.9	-2.6	-0.9	-2.8	1.5	.
O=C(Nc1nnc(SCCN2CCOCC2)s1)C1CC(=O)N(c2ccc(F)cc2)C1 (stereo not given)	-16.8	.	.	.	7.5	8.7	.
CCC(C)(C)c1nnc(NC(=O)C2CC(=O)N(CCc3ccc(F)cc3)C2)s1 (stereo not given)	-1.0	.	.	.	-23.8	0.2	.
O=c1cc(-c2ccccc2)[nH]c2cc(Cl)ccc12	60.9	45.7*	80.4*	94.7*	104.3*	57.2*	57.8*
O=C(NCCNC(=O)c1cnccn1)c1ccc(Cl)c(Cl)c1	-14.2	.	.	.	9.9	11.2	.
CCOCCCNC(=O)C1CCCN(S(=O)(=O)c2cccc3nsnc23)C1 (stereo not given)	-1.4	.	.	.	-4.1	2.5	.
COc1ccccc1CNS(=O)(=O)c1ccc2c(c1)CC(=O)N2C	-20.3	.	.	.	-10.3	-10.6	.
CCOC(=O)CSC1=C(C#N)C(c2ccc(C)s2)CC(=O)N1 (stereo not given)	52.7	77.5*	81.1*	91.4*	40.6	74.9*	52.5*
O=C(CCNC(=O)C1CCN(S(=O)(=O)c2ccccc2)CC1)NCCc1cccc(F)c1	-3.0	.	.	.	-20.0	11.4	.
N/C(=N\O)c1cn(Cc2ccccc2Cl)c2ccccc12	-25.8	.	.	.	7.5	10.3	.
Cc1occc1C(=O)N/N=C/c1c(O)ccc2ccccc12	57.4	.	.	.	54.0	18.1	.
COc1cc2c(cc1OC)C(COc1ccc(F)cc1)N(C(C)=O)CC2 (stereo not given)	-39.6	.	.	.	22.2	-4.5	.
SMILES	KLF5 inh	BaF3 tox	Ba/F3 V617F tox	APP transl inh	aSyn UTR inh	IEC-6 tox	IEC-6 cytotox cf
Cc1ccc(Nc2nc(=O)c3cccnc3s2)c(Br)c1	15.4	48.2*	50.8*	.	41.8	65.4*	41.8*
Cc1ccc(C(=O)OCC(=O)N(C)c2c(N)n(Cc3ccccc3)c(=O)[nH]c2=O)s1	.	.	.	.	-2.2	.	.
Cc1[nH]c2ccccc2c1/C=N/Nc1nncn1N	-27.1	4.1	7.0	-134.1	.	101.9*	-13.5
NCCOc1ccccc1-c1ccccc1	-6.5	4.2	-0.5	9.3	12.8	1.0	.
O=C1C=C(NCCN2CCOCC2)C(=O)c2cnccc21	29.7	10.5	7.7	12.7	131.5*	99.3*	100.4*
O=C(CCCl)Nc1nc2c(s1)CCc1ccccc1-2	-13.7	.	.	.	33.2	30.0*	18.3
COc1ccc(-c2cc(C(=O)N3CCN(c4ccccc4)CC3)c3ccccc3n2)cc1	-4.6	10.1	1.8	75.3*	-35.2	28.0*	5.8
CCNC1=C(Cl)C(=O)c2ccccc2C1=O	-74.4	2.4	-1.2	-3.6	-23.2	18.9	.
Cc1ccc(Nc2nc(-c3sc(N)nc3C)cs2)cc1	-77.2	.	.	.	-133.5	-1.0	.
Brc1ccc(CSc2nnc(-c3ccccn3)n2Cc2ccco2)cc1	5.2	10.5	1.1	3.5	8.7	28.4*	21.5
CCOc1cc(/C=C(/NC(C)=O)C(=O)O)cc(Cl)c1OCc1ccc(Br)cc1	-20.4	-1.9	4.2	.	-0.4	26.2*	2.0
Cc1cccc(NC(=O)[C@@H]2CCCN2C(=O)OC(C)(C)C)c1C	-29.1	.	.	.	-4.5	-3.0	.
COC(=O)C1CCN(C(=O)/C(C)=C\c2ccccc2)CC1	-76.8	.	.	.	-30.7	-1.4	.
CCOc1ccc(C(=O)NCC(=O)NCCCSc2ccccc2)cc1OCC	16.1	.	.	.	5.4	-0.7	.
CCCc1nnc(NC(=O)c2nc(S(=O)(=O)Cc3ccc(C)cc3)ncc2Cl)s1	-6.8	.	.	.	-9.4	7.5	.
COc1cccc(/C=C2\SC(=S)N(CCC(=O)NC3C=CS(=O)(=O)C3)C2=O)c1 (stereo not given)	-31.8	.	.	.	-29.3	-2.1	.
O=C(C#Cc1ccccc1)c1ccco1	53.7	.	.	.	-140.8	100.8*	28.4*
COc1ccc(N2CCN(c3ncnc4c3[nH]c3ccccc34)CC2)cc1	-56.0	5.6	-1.9	.	1.4	1.3	.
Cc1ccc(C(=O)c2cc([N+](=O)[O-])ccc2N2CCN(C)CC2)cc1	15.0	26.3	5.9	63.1*	?	44.1*	38.0*
O=C(Cc1cn2ccsc2n1)OCc1ccccc1	-13.7	-0.9	-1.8	-5.6	.	34.7*	19.1
CC(=O)/C(C#N)=C1\NC(=O)C(Cc2ccccc2Cl)S1 (stereo not given)	20.6	5.0	4.3	3.7	-48.0	77.5*	59.7*
C=CCNC(=O)C1CCN(S(=O)(=O)c2ccc3ccccc3c2)CC1	-11.5	.	.	.	8.4	-0.8	.
CC(Nc1ncnc2sccc12)c1ccccc1 (stereo not given)	-7.9	.	.	.	45.3	29.0*	26.9*
CCOC(=O)c1ccc(NC(=O)c2cccc(S(=O)(=O)N3CCN(C(C)=O)CC3)c2)cc1	-25.3	.	.	.	-6.1	0.7	.
